Most compounds without a hit are left out; they make up all but 1.2% or so of the library.
RGS8-Gao reg – RGS8-Galphao binding modulators, primary screen, biochemical, multiplexed bead flow cytometry; hit rate 0.34% among 220,000; AID 1423, 2008; Guanine nucleotide-binding protein G(o) subunit alpha (Homo sapiens), P09471; actives lie on both sides; response (percent of control binding), % at 10 µM; in the data active = response below about 60% or above about 140%; inactive = in between;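 note: Galphao activated as the GDP aluminium fluoride complex binding bead-coupled RGS8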
Target sequence (P09471 whole entry, looked up): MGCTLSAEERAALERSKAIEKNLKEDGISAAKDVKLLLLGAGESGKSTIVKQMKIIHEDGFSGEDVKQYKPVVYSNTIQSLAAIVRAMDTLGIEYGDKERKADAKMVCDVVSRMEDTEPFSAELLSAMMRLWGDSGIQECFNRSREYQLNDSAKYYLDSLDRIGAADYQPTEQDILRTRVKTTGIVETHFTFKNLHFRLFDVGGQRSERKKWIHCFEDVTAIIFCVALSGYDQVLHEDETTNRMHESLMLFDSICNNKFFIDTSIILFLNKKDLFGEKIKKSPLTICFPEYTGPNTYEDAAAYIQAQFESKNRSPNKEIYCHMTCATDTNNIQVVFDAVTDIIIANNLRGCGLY
Avidin bead fluor – green autofluorescence of compounds with avidin beads – biophysical, 488/530 nm, flow cytometry, artefact control, profiling panel. compound fluorescence 488/530 nm; active compounds read high. fluorescence (KMESF) at 10 µM. hit rate 0.38% among 220,000; in the data active = fluorescence above about 47
RGS7-Gao reg – RGS7-Galphao binding modulators, primary screen, biochemical, multiplexed bead flow cytometry; actives lie on both sides; binding response (% of control), % at 10 µM; hit rate 0.35% among 220,000; Guanine nucleotide-binding protein G(o) subunit alpha (Homo sapiens), P09471; in the data active = binding response below about 49% or above about 150%; inconclusive = no clear call, values can overlap the other calls; inactive = in between;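 note: fluorescent Galphao held in activated GDP-AlF4 state binding bead-coupled RGS7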
RGS16-Gao HTS – modulators of RGS16 binding to Galphao, primary screen, biochemical, human proteins, multiplexed bead flow cytometry. Regulator of G-protein signaling 16 (Homo sapiens) + Guanine nucleotide-binding protein …. bead-based flow cytometry RGS16-Galphao binding, fluorescence; actives lie on both sides. binding response (% of control), % at 10 µM. hit rate 0.38% among 220,000. AID 1441, 2008;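 note: Galphao activated by GDP with aluminum fluoride before binding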
GSH bead fluor – compound fluorescence on glutathione beads, profiling panel, artefact control, biophysical, 488/530 nm, flow cytometry; GSH beads flow cytometry, compound fluorescence 488/530 nm; active compounds read high; fluorescence (KMESF) at 10 µM; hit rate 0.25% among 190,000; AID 1776, 2009; in the data active = fluorescence above about 89;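 note: glutathione beads carrying GST-tagged Bcl family fusion proteins plus one bare bead set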
RGS4-Gao reg – modulators of RGS4 binding to Galphao, primary screen, biochemical, multiplexed bead flow cytometry; Guanine nucleotide-binding protein G(o) subunit alpha (Homo sapiens), P09471; actives lie on both sides; binding response (% of control), % at 10 µM; hit rate 0.33% among 220,000; AID 1415, 2008; in the data active = binding response below about 49% or above about 150%; inactive = in between;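 note: fluorescent Galphao activated with aluminum fluoride binding bead-coupled RGS4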
RGS-Gao – modulators of RGS–Galpha-o binding, primary screen, biochemical, multiplexed beads, flow cytometry, RGS4/7/8/16/19; shares compounds with RGS16-Gao HTS; hit rate 99% among 1,600; multiplexed bead flow cytometry; RGS4–Galpha-o binding response, % at 10 µM; AID 1504, 2009;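 note: fluorescently labeled Galpha-o bound to GDP with aluminium fluoride binding biotinylated RGS beads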
Biotin-avidin – disruption of biotin probe capture by avidin, counter-screen for RGS protein interaction modulators, biochemical, flow cytometry, bead-based | 1,700 tested, under 10 active | shares compounds with RGS16-Gao HTS | streptavidin beads, fluorescein-biotin binding | AID 1783, 2009 | inhibition, % at 10 µM;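 active = inhibition above 50%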;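 note: median green fluorescence of gated singlet beads compared with DMSO control wells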
RGS8-Gao confirm – RGS8-Galphao binding modulators, confirmation, biochemical, multiplexed bead flow cytometry, single concentration | shares compounds with RGS16-Gao HTS | bead-based flow cytometry RGS8-Galphao binding, fluorescence; actives lie on both sides | binding response (% of control), % at 10 µM | hit rate 3% among 1,700 | AID 1836, 2009; in the data active = binding response below about 72% or above about 130%; inactive = in between;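 note: Galphao activated as GDP AlF4 complex before binding bead RGS8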
RGS7-Gao confirm – RGS7-Galphao binding modulators, confirmation, biochemical, multiplexed bead flow cytometry, single concentration | response (percent of control binding), % at 10 µM | hit rate 7.8% among 1,700 | shares compounds with RGS16-Gao HTS | bead-based flow cytometry RGS7-Galphao binding; actives lie on both sides; in the data active = response below about 75% or above about 130%; inactive = in between;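 note: fluorescent Galphao activated with GDP and aluminum fluoride binding bead-coupled RGS7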
RGS16-Gao single – modulators of RGS16-Galphao protein binding, confirmation, biochemical, single concentration, multiplexed bead flow cytometry; AID 1838, 2009; bead-based flow cytometry; actives lie on both sides; response (% of control binding), % at 10 µM; shares compounds with RGS16-Gao HTS; hit rate 4% among 1,700; in the data active = response below about 74% or above about 130%; inactive = in between;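 note: Galphao activated as the GDP aluminium fluoride complex binding bead-coupled RGS16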
RGS4-Gao confirm – modulators of RGS4-Galphao protein binding, confirmation, biochemical, single concentration, multiplexed bead flow cytometry; hit rate 4% among 1,700; shares compounds with RGS16-Gao HTS; actives lie on both sides; binding response (% of control), % at 10 µM; in the data active = binding response below about 74% or above about 130%; inactive = in between
RGS19-Gao single – regulators of RGS19-Galphao binding, confirmation, biochemical, single point, multiplexed bead flow cytometry; bead-based flow cytometry RGS19-Galphao binding; actives lie on both sides; shares compounds with RGS16-Gao HTS; response (percent of control binding), % at 10 µM; hit rate 5% among 1,700; in the data active = response below about 50% or above about 160%; inactive = in between
Target sequence (P09471 whole entry, looked up): as above
Target sequence (P49795 whole entry, looked up): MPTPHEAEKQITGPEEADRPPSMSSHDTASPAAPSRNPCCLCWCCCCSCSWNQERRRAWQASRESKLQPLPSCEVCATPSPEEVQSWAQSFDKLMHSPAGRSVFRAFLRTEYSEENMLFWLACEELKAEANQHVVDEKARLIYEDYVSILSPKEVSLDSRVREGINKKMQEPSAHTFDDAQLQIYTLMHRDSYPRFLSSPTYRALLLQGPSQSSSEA
Large screens that a line does not name were inactive (follow-up assays come after a bar, where shown); [ ] = another dose, or the depositor's remark. Unless noted, the rule behind the calls is not given here.

Cc1cc(=S)cc(C)n1CCO	RGS8-Gao reg 53.4 | RGS-Gao 100.0 | Biotin-avidin inactive | RGS8-Gao confirm inactive | RGS7-Gao confirm inactive | RGS16-Gao single inactive | RGS4-Gao confirm inactive | RGS19-Gao single inactive
C=CCSc1nc(C)cc(C(=O)OCC)c1C#N	RGS7-Gao reg inconclusive (no result: GSH bead fluor)
C#Cc1ccc([C@@H]2C=C(C(=O)OCC=C)O[C@H](OCc3ccc(CO)cc3)C2)cc1	none
Cc1nc2c(cc1C#N)C(=O)c1ccccc1-2	RGS16-Gao HTS 17.9 | RGS-Gao 86.1 | Biotin-avidin inactive | RGS8-Gao confirm inactive | RGS7-Gao confirm inactive | RGS16-Gao single inactive | RGS4-Gao confirm inactive | RGS19-Gao single inactive
CC(C)(C)OC(=O)N1CCC[C@H]1C(=O)N/N=C/c1ccc2ncccc2c1	RGS7-Gao reg inconclusive (no result: GSH bead fluor)
CCCC(=O)Nc1ccc(-c2nc3cc(C)ccc3o2)cc1	none
Cc1cccc(C(=O)OCC(=O)Nc2ccc(N3CCCCC3)cc2)c1O	none
COc1ccccc1-n1c(-c2ccccc2)n[nH]c1=S	RGS7-Gao reg 159[activator] | RGS-Gao 106 | Biotin-avidin inactive | RGS8-Gao confirm inactive | RGS7-Gao confirm 176[activator] | RGS16-Gao single 137[activator] | RGS4-Gao confirm 133[activator] | RGS19-Gao single 157[activator]
COc1ccc(-c2ccc(SCC(=O)N3CCCC3)nn2)cc1OC	none
O=C(Cc1ccc([N+](=O)[O-])cc1)N1N=C(c2ccncc2)CC1(O)C(F)(F)F (configuration not stated)	RGS7-Gao reg inconclusive
COc1ccc(OC)c(NC(=O)Nc2nnc(N3CCC(C)CC3)s2)c1	RGS8-Gao reg 58, RGS7-Gao reg 43, RGS4-Gao reg 40 | Biotin-avidin inactive | RGS8-Gao confirm inactive | RGS7-Gao confirm inactive | RGS16-Gao single inactive | RGS4-Gao confirm inactive | RGS19-Gao single inactive
Cc1ccccc1CSc1nn2c(=O)c(C)nnc2s1	RGS7-Gao reg 211.2[activator] | RGS-Gao 115.6 | Biotin-avidin inactive | RGS8-Gao confirm inactive | RGS7-Gao confirm inactive | RGS16-Gao single inactive | RGS4-Gao confirm inactive | RGS19-Gao single inactive
CC(C)(C)NC(=O)NC(=O)COC(=O)Cc1coc2ccc3ccccc3c12	none
CCc1nnc(NC(=O)CCc2ccc(C)o2)s1	RGS8-Gao reg 151[activator], RGS7-Gao reg 158[activator], RGS4-Gao reg 170[activator] | Biotin-avidin inactive | RGS8-Gao confirm inactive | RGS7-Gao confirm inactive | RGS16-Gao single inactive | RGS4-Gao confirm inactive | RGS19-Gao single inactive
Cc1ccc(C(=O)Nc2ccc(S(=O)(=O)N3CCc4ccccc43)cc2)o1	none
CC1CCCC(NC(=O)CCCn2c(=O)[nH]c3cc(Cl)ccc3c2=O)C1C (configuration not stated)	Avidin bead fluor 100, RGS7-Gao reg 176[activator], RGS16-Gao HTS 204[activator], RGS4-Gao reg 212[activator] | Biotin-avidin inactive | RGS8-Gao confirm inactive | RGS7-Gao confirm inactive | RGS16-Gao single inactive | RGS4-Gao confirm inactive | RGS19-Gao single inactive
CCN(Cc1cc(=O)n2ccsc2n1)Cc1nc2cc(OC)c(OC)cc2c(=O)[nH]1	RGS7-Gao reg inconclusive (no result: GSH bead fluor)
O=C(Nc1nnc(-c2ccccc2Cl)o1)c1cc2cc([N+](=O)[O-])ccc2s1	RGS16-Gao HTS 17 | RGS-Gao 94
O=C(COC(=O)Cn1cnc2ccccc21)NCc1ccc(F)cc1	RGS7-Gao reg inconclusive
Cn1nc(C(F)(F)F)c(-c2ccc(F)cc2)c1NC(=O)c1ccco1	Avidin bead fluor 61, RGS7-Gao reg inconclusive, RGS16-Gao HTS 176.2[activator], RGS4-Gao reg 187.9[activator] (no result: GSH bead fluor) | Biotin-avidin inactive | RGS8-Gao confirm inactive | RGS7-Gao confirm 74.0 | RGS16-Gao single inactive | RGS4-Gao confirm inactive | RGS19-Gao single inactive
Cc1cccc(-n2ccnc2CN2CCC(CO)(Cc3ccccc3)CC2)c1	RGS7-Gao reg inconclusive (no result: GSH bead fluor)
CC(=O)c1cc(C#N)c(SCC(=O)OC(C)C)nc1C	none
CCSc1nnc(NC(=O)C(C)(C(F)(F)F)C(F)(F)F)s1	RGS16-Gao HTS 287.6[activator] | RGS-Gao 112.4 | Biotin-avidin inactive | RGS8-Gao confirm inactive | RGS7-Gao confirm inactive | RGS16-Gao single inactive | RGS4-Gao confirm inactive | RGS19-Gao single inactive

Bioassay records as filed in PubChem BioAssay.
